Screen size: about 310,000 compounds; about 14,000 (4.5%) showed an effect of 50% or more. The effect is printed as a negative number. The sample holds strong results, similar compounds and a random draw of the others, so the mix is not that of the screen.

The values that follow come from article PMC4336329 (PLoS ONE, 2015).
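Also: peak tail current of the secondary pulse compared with the same well before compound.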

Sequence of human ether-à-go-go-related gene (hERG) potassium channel (Q12809 whole entry, looked up): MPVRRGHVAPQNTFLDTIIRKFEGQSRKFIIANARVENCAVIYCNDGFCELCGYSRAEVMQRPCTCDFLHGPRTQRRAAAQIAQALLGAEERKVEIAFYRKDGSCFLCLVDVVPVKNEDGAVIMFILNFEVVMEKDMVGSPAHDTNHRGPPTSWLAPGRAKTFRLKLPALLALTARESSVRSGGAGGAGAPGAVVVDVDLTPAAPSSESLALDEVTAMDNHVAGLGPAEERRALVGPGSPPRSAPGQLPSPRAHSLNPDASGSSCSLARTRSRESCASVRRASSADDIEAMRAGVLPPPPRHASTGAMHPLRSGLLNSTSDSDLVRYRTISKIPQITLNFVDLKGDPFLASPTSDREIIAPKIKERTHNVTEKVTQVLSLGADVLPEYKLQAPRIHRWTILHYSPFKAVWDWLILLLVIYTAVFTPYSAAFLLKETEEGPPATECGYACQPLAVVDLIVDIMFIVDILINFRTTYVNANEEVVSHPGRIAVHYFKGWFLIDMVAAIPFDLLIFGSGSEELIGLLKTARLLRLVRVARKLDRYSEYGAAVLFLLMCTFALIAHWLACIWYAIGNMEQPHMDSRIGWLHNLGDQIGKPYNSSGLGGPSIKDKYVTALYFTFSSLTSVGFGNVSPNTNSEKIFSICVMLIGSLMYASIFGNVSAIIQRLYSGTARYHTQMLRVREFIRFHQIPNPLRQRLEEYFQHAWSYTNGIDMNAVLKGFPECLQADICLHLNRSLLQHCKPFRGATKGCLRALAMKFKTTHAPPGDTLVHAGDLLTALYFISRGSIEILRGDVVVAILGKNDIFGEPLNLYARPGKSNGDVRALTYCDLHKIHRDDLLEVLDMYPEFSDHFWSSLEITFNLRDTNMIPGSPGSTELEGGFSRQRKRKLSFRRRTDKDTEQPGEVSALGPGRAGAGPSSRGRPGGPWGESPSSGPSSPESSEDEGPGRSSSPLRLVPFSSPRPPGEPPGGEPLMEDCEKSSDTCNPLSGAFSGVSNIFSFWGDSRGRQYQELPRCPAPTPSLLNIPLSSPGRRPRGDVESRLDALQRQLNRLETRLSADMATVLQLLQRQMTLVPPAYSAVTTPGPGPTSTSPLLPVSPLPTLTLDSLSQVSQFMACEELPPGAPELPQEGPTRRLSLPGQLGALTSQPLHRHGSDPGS

The assay has as its target human ether-à-go-go-related gene (hERG) potassium channel (human, UniProt Q12809). In words: primary screen, population patch clamp on CHO cells stably expressing hERG; higher = less effect of the substance.
For `COc1ccccc1N1CCN(C(=O)CN(c2ccc(C)c(C)c2)S(C)(=O)=O)CC1`, the “hERG current change (%, negative = inhibition) at 10uM” value is reported as -6.02%.

Consider `O=C1C(C=NCc2ccncc2)=C(O)c2ccccc21`, for which the “hERG current change (%, negative = inhibition) at 10uM” value was -9.12%.

`Cc1cc(C(=O)CN2C(=O)NC3(CCCCC3)C2=O)c(C)n1-c1ccc2c(c1)OCO2`: the “hERG current change (%, negative = inhibition) at 10uM” value is -56.4%.

On to `Cc1ccc(C)c(C(C)NC(=O)c2ccncc2)c1` (stereo not shown), for which the “hERG current change (%, negative = inhibition) at 10uM” value is -7.4%.

Turning to `O=c1cc(N2CCN(c3ccccc3F)CC2)[nH]c(=O)n1-c1ccc(Br)cc1`, the “hERG current change (%, negative = inhibition) at 10uM” value turned out to be -16.7%.

As for `COc1ccc(Nc2ccnc3ccccc23)cc1.Cl`, the “hERG current change (%, negative = inhibition) at 10uM” value was -33.8%.

On to `CC(C)(C)c1csc(NC(=O)c2ccncc2)n1`, for which the “hERG current change (%, negative = inhibition) at 10uM” value was -33.7%.

Turning to `COc1ccccc1NC(=O)CSc1ncn(-c2ccccc2)n1`, the “hERG current change (%, negative = inhibition) at 10uM” value worked out at -41.1%.

Take `CCOc1ccc(C2c3[nH]c4ccccc4c3C[C@H]3C(=O)N(C4CCN(Cc5ccccc5)CC4)CC(=O)N23)cc1OC` (stereo partly shown): the “hERG current change (%, negative = inhibition) at 10uM” value is given as -5.25%.

On to `COc1ccc(OCc2nn3c(-c4ccco4)nnc3s2)cc1`, for which the “hERG current change (%, negative = inhibition) at 10uM” value is -36.6%.

Take `Cc1ccc(C(=O)N/C(=C\c2ccco2)C(=O)NCCCn2ccnc2)cc1`: the “hERG current change (%, negative = inhibition) at 10uM” value was -64.3%.

Consider `COc1ccc(-c2nc(N)n(S(=O)(=O)c3ccc(C)cc3)n2)cc1`, for which the “hERG current change (%, negative = inhibition) at 10uM” value is reported as 39%.

Turning to `CCc1ccc2[nH]c(=O)c(CN(CCN(C)C)C(=O)Nc3ccccc3OC)cc2c1`, the “hERG current change (%, negative = inhibition) at 10uM” value is on record as -64.7%.

Turning to `Cc1ccc(S(=O)(=O)Nc2cccc(-n3cnnn3)c2)cc1C(=O)O`, the “hERG current change (%, negative = inhibition) at 10uM” value was 3.97%.

With `O=C(CN1C(=O)NC2(CCCC2)C1=O)N1CCN(S(=O)(=O)c2cccc(C(F)(F)F)c2)CC1`, the “hERG current change (%, negative = inhibition) at 10uM” value is -5.43%.

For `Cc1nc2oc3ccc(Cl)cc3c(=O)c2cc1C(=O)O`, the “hERG current change (%, negative = inhibition) at 10uM” value worked out at 19%.

For `Cc1cccc(NC(=O)CN(c2ccc(C(C)C)cc2)S(=O)(=O)c2c(C)nn(C)c2C)n1`, the “hERG current change (%, negative = inhibition) at 10uM” value is recorded as -12.2%.

For `COc1ccc(CCNC(=O)CN2CCN(c3cccc(C(F)(F)F)c3)CC2)cc1`, the “hERG current change (%, negative = inhibition) at 10uM” value came out at -46.3%.

For `CCC(c1nc2ccccc2c(=O)n1CCCn1ccnc1)N1C(=O)c2ccccc2C1=O` (stereo not shown), the “hERG current change (%, negative = inhibition) at 10uM” value came to -38.8%.

Consider `c1cc2c(cc1-c1[nH]ncc1CN1C[C@H]3CC[C@H]1C3)OCO2`, for which the “hERG current change (%, negative = inhibition) at 10uM” value was -3.58%.

`N#Cc1nc(Cc2cccc3ccccc23)oc1NCCN1CCOCC1`: the “hERG current change (%, negative = inhibition) at 10uM” value is recorded as -20.3%.

Regarding `C=CCn1c(=O)c2c(nc3n2CC(C)CN3CCc2ccccc2)n(C)c1=O` (stereo not shown), the “hERG current change (%, negative = inhibition) at 10uM” value is listed as -72%.

With `CCN1CCN(C(=O)c2cc(-c3cccnc3)nc3ccc(Br)cc23)CC1`, the “hERG current change (%, negative = inhibition) at 10uM” value is listed as -28.5%.

As for `O=C(Nc1ccccc1)c1ccc(Br)c(S(=O)(=O)Nc2ccccn2)c1`, the “hERG current change (%, negative = inhibition) at 10uM” value is 14.5%.

As for `Cc1ccc(CNC(=O)CCC2CCCN(Cc3cccc4ncccc34)C2)o1` (stereo not shown), the “hERG current change (%, negative = inhibition) at 10uM” value amounted to -22.4%.

Consider `O=C(CN1CCN(Cc2ccccc2)CC1)N/N=C/C=C/c1ccco1`, for which the “hERG current change (%, negative = inhibition) at 10uM” value came out at -47.2%.

With `O=S(=O)(NC1CCCCC1N1CCN(c2ccc(F)cc2)CC1)c1ccccc1` (stereo not shown), the “hERG current change (%, negative = inhibition) at 10uM” value is listed as -7.05%.

Consider `Cc1sc2nc3ccc(NCc4ccco4)nn3c(=O)c2c1C`, for which the “hERG current change (%, negative = inhibition) at 10uM” value is -21.7%.

Take `COc1ccc(CCN2C(=O)NC(NC(C)=O)(C(F)(F)F)C2=O)cc1OC` (stereo not shown): the “hERG current change (%, negative = inhibition) at 10uM” value is on record as 7.51%.

Regarding `COc1cc(C2=NOC(C(=O)Nc3ccc(C)cc3)C2)cc(OC)c1OC` (stereo not shown), the “hERG current change (%, negative = inhibition) at 10uM” value stood at -4.96%.

Turning to `O=C(O)C(=O)O.c1ccc(-c2ccccc2OCCOCCN2CCNCC2)cc1`, the “hERG current change (%, negative = inhibition) at 10uM” value was 2.27%.

Regarding `CCn1c(COc2ccc(OC)cc2)nc2ccccc21`, the “hERG current change (%, negative = inhibition) at 10uM” value is on record as -19.8%.

Regarding `CCCn1c(=O)n(C)c(=O)c2c(SCC(=O)NCC(c3ccccc3)N(C)C)nc(CC(C)C)nc21` (stereo not shown), the “hERG current change (%, negative = inhibition) at 10uM” value is listed as -66.1%.

On to `O=C(CSc1ccccc1)Nc1ccc(N2CCN(c3ccccc3)CC2)c(F)c1`, for which the “hERG current change (%, negative = inhibition) at 10uM” value turned out to be 10.9%.

As to `Cn1c(CNC(=O)c2ccc(Cl)cc2)nnc1SCC(=O)N1CCOCC1`, the “hERG current change (%, negative = inhibition) at 10uM” value was 15.4%.

Take `C=CC1CN(C(=O)OCC(Cl)(Cl)Cl)C2CC3c4ccc(OC)cc4NC3C3CC1C2CO3` (stereo not shown): the “hERG current change (%, negative = inhibition) at 10uM” value came to -7.61%.

For the compound `Fc1ccc(-c2cn(-c3ccccc3)c3[n+]2CCS3)cc1.O.[Br-]`, the “hERG current change (%, negative = inhibition) at 10uM” value is -45.3%.

`CCOC(=O)c1[nH]nc2c1C(=O)N(Cc1ccccc1)C2=O`: the “hERG current change (%, negative = inhibition) at 10uM” value is 6.13%.

As to `Oc1ccccc1N1CCN(C(c2ccccc2)c2ccccc2)CC1`, the “hERG current change (%, negative = inhibition) at 10uM” value is 12.6%.

For `CCOC(=O)C1CCCN(C(=O)c2sc3nc(C)nc(N4CCOCC4)c3c2C)C1` (stereo not shown), the “hERG current change (%, negative = inhibition) at 10uM” value amounted to -3.42%.

For the compound `CCCCCCCN1C(N(C)C)=NC[C@@H]1Cc1ccccc1`, the “hERG current change (%, negative = inhibition) at 10uM” value was -80.1%.

For `COC(=O)CN1C(c2ccccc2)=Nc2ccc(Cl)cc2C1c1ccccc1` (stereo not shown), the “hERG current change (%, negative = inhibition) at 10uM” value is reported as -66.4%.

On to `CN1CCCN(CC(O)COCc2cccs2)CC1` (stereo not shown), for which the “hERG current change (%, negative = inhibition) at 10uM” value is -2.94%.

Consider `COc1ccc(C(=O)N2CCC(C(=O)Nc3ccccc3OC)CC2)cc1`, for which the “hERG current change (%, negative = inhibition) at 10uM” value is -34.6%.

With `C[C@H](NC(=O)N1CCn2c1nc1ccccc12)C(=O)NCc1ccccc1`, the “hERG current change (%, negative = inhibition) at 10uM” value is recorded as -13.6%.

For the compound `CCOc1ccc(N(CC(=O)NCCSCc2ccc(Cl)cc2)S(C)(=O)=O)cc1`, the “hERG current change (%, negative = inhibition) at 10uM” value turned out to be 4.71%.

Turning to `c1ccc(CCNc2nc(-c3ccncc3)nc3ccccc23)cc1`, the “hERG current change (%, negative = inhibition) at 10uM” value is 3.71%.

Turning to `O=C(NCCN1CCN(C(=O)c2ccc(F)cc2)CC1)C(=O)NCc1ccccc1`, the “hERG current change (%, negative = inhibition) at 10uM” value is -73.9%.

Consider `COc1nccnc1NS(=O)(=O)c1ccc(NCc2ccccc2O)cc1`, for which the “hERG current change (%, negative = inhibition) at 10uM” value worked out at 7.4%.

For the compound `Cc1cc(NC(=O)CCC(=O)N(c2ccccc2)C(C(=O)NC2CCCC2)c2ccncc2)no1` (stereo not shown), the “hERG current change (%, negative = inhibition) at 10uM” value amounted to 2.53%.

In the case of `COc1ccc2[nH]c3c(=O)n(CCCN4CCOCC4)cnc3c2c1`, the “hERG current change (%, negative = inhibition) at 10uM” value is reported as -3.86%.

`COc1ccc(CNC(=O)c2cc3c(=O)n4cccc(C)c4nc3n(CC3CCCO3)c2=N)cc1` (stereo not shown): the “hERG current change (%, negative = inhibition) at 10uM” value was -77.2%.

In the case of `COc1ccc(NC2CCCN(Cc3cccc4cnccc34)C2)cc1` (stereo not shown), the “hERG current change (%, negative = inhibition) at 10uM” value stood at -18.5%.

In the case of `OC(CNCc1ccco1)Cn1c2ccc(Br)cc2c2cc(Br)ccc21` (stereo not shown), the “hERG current change (%, negative = inhibition) at 10uM” value is -0.0278%.

Take `COc1ccc(C(CNC(=O)c2cc(S(=O)(=O)NCc3ccccc3)ccc2C)N2CCOCC2)cc1` (stereo not shown): the “hERG current change (%, negative = inhibition) at 10uM” value is listed as -19%.
